Measured values from PubChem BioAssay (EPA / NIEHS).
Calls of active or inactive are those of the source. Rule for the calls: active = hit-call score of the fitted dose curve at least 0.9, where 1 is the maximum; inactive = score below 0.9.

Test: Tanguay_ZF_120hpf_DP24: Oregon State University Tanguay Lab 24 Hour Post-fertilization zebrafish Assay for Delayed Development (AID 2284390)
Procedure: Tanguay_ZF_120hpf is a whole embryo, multiplexed endpoint assay using zebrafish larvae exposed for 120 hours post fertilization on a 96-well plate.Tanguay_ZF_120hpf_DP24 is […] measured or calculated from the Tanguay_ZF_120hpf assay. It is designed to make measurements of zebrafish development as detected with brightfield microscopy of developing zebrafish embryos.Data from the assay component Tanguay_ZF_120hpf_DP24 was analyzed into 1 assay endpoints. This assay endpoint, Tanguay_ZF_120hpf_DP24, was analyzed in the positive analysis fitting direction relative to DMSO as the negative control and baseline of activity. Using a type of morphology reporter, gain-of-signal activity can be used to understand changes in developmentals as they relate to the whole embryo. To generalize the intended target to other relatable targets, this assay endpoint is annotated to the zebrafish development intended target family, where the subfamily is embryonic morphogenesis.
Zebrafish husbandry: Tropical 5D wild-type adult zebrafish were housed in at an approximate density of 1000 per 100 gallon tank at the Sinnhuber Aquatic Research Laboratory, Oregon State University, Corvallis, OR. Each tank was kept at standard laboratory conditions of 28C on a 14-h light/10-h dark photoperiod in fish water consisting of reverse osmosis water supplemented with a commercially available salt (Instant Ocean). Spawning funnels were placed into the tanks the night prior, and embryos were collected and staged. To increase bioavailability, the chorion was enzymatically removed using pronase (63.6mg/ml, >/= 3.5U/mg, Sigma-Aldrich: P5147) at 4 hours post fertilization (hpf) using a custom automated dechorionator.Chemical exposures: Six hpf dechorionated embryos were placed 1 embryo per well in a 96-well plate prefilled with 90 ul of EM using automated embryo placement systems (AEPS). Ten microliters of each row of dilution plate 2 was added to 2 exposure plates. The final DMSO concentration used was 0.64% (vol/vol). Thirty-two embryos were also exposed to 5uM trimethyltin chloride (positive control). Plates were sealed to prevent evaporation and foil covered to reduce light exposure and kept in a 28C incubator. Embryos were statically exposed until 120 hpf. At 24 hpf, embryos were assessed for photomotor response using a custom photomotor response analysis tool (PRAT) and for developmental toxicity endpoints (MO24: mortality at 24 hpf, DP: developmental progression, SM: spontaneous movement, and NC: notochord distortion). At 120 hpf, locomotor activity was measured using Viewpoint Zebralab and assessed for 13 endpoints. Zebrafish acquisition and analysis program (ZAAP), a custom program designed to inventory, acquire, and manage zebrafish data, was used to collect developmental endpoints as either present or absent (i.e., binary responses were recorded). If mortality occurred for an embryo (at either 24 or 120 hpf), the non-mortality endpoints were not measured.

| SMILES | outcome | AC50 |
| --- | --- | --- |
| O=C(O)C(F)(F)OC(F)(F)C(F)(F)OC(F)(F)C(=O)O | inactive |  |
| O=C(O)C=CC(F)(C(F)(F)F)C(F)(F)F | inactive |  |
| NC(=O)C(F)(F)C(F)(F)F | inactive |  |
| O=C(O)C(F)(F)C(F)(F)C(=O)O | inactive |  |
| O=S(=O)(F)C(F)(F)C(F)(F)C(F)(F)C(F)(F)C(F)(F)C(F)(F)C(F)(F)C(F)(F)F | inactive |  |
| OCC(F)(F)OC(F)(F)C(F)(F)OC(F)(F)C(F)(F)OC(F)(F)CO |  | 33.3 µM (active) |
| OCC(F)(F)OC(F)(F)C(F)(F)OC(F)(F)C(F)(F)OC(F)(F)F | inactive |  |
| O=C(O)C(F)(F)OC(F)(F)C(F)(F)OC(F)(F)F | inactive |  |
| C=CC(=O)OCC(F)(F)C(F)F |  | 45.3 µM (active) |
| OCC(F)(F)OC(F)(F)C(F)(F)OC(F)(F)CO | inactive |  |
| O=C(O)C(F)(OC(F)(F)C(F)(F)C(F)(F)F)C(F)(F)F (centres undefined) | inactive |  |
| COC(=O)C(F)(F)C(F)(F)OC(F)(C(F)(F)F)C(F)(F)OC(F)=C(F)F (centres undefined) | inactive |  |
| FC(F)(F)C(F)(C(F)(F)F)C(F)(F)C(F)(F)CC1CO1 (centres undefined) | inactive |  |
| CC(O)C(F)(F)C(F)(F)F (centres undefined) | inactive |  |
